Each structure is given as a SMILES string.

This note sets out measurements from paper PMC5540273 (PLoS ONE, 2017).

Among the test systems are MAST1; MELK; MERTK; MET.
Settings in all cases: concentration: 1 μM, replicates: in singlicate; n = 1
The test system of another assay is T1, MEK1.
T1 construct: gene MAP2K1

The next assay concerns T2, MEK2.
T2 construct: gene MAP2K2

The test system of the next assay is T3, MEK3.
T3 construct: gene MAP2K3

Another assay concerns T4, MEK4.
T4 construct: gene MAP2K4

The subject of a further assay is T5, MEK5.
T5 construct: gene MAP2K5

The next assay relates to T6, MEK6.
T6 construct: gene MAP2K6
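Further: KINOMEscan kinase panel screen.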

Consider `CCc1ccc(-c2ccc3c(c2)-c2n[nH]cc2S(=O)(=O)N3C)cc1`, for which the “%Inh” value amounted to 0% in the assay with MAST1; 10% in the assay on MEK1; 86% in the assay on MEK2; 13% in the assay with MEK3; 0% in the assay with MEK4; 8% in the assay on MEK5. Also, the “%Inh” value is 0% with MEK6, 9% with MELK, 0% in the assay with MERTK and 0% in the assay on MET.
On to `COc1ccc(CSc2nnc(-c3ccc4nccn4c3)o2)cc1C(F)(F)F`, for which the “%Inh” value came out at 0% in the assay with MAST1; 13% with MEK1; 21% with MEK2; 43% with MEK3; 51% with MEK4; 0% in the assay on MEK5. The “%Inh” value was determined as 0% in the assay on MEK6, 16% in the assay on MELK, 5% in the assay on MERTK and 2% with MET.
Turning to `Cl.Cl.Cl.N#Cc1ccc(CCNc2nccc(-c3cccc(CN4CCNCC4)c3)n2)cc1` [GSK2137462], the “%Inh” value was determined as 0% in the assay on MAST1; 0% in the assay on MEK1; 0% with MEK2; 5% in the assay on MEK3; 20% with MEK4; 35% with MEK5. Moreover, the “%Inh” value was 7% in the assay on MEK6, 38% in the assay with MELK, 20% in the assay with MERTK and 0% with MET.
With `FC(F)(F)c1ccccc1-c1cc(-c2c[nH]nc2-c2ccccn2)ccn1` [GW679396], the “%Inh” value amounted to 4% in the assay with MAST1; 0% in the assay with MEK1; 0% in the assay with MEK2; 0% with MEK3; 16% in the assay on MEK4; 0% with MEK5. The “%Inh” value in the assay on MEK6 is reported as 0%; with MELK it was 0%; with MERTK, 26%; with MET, 0%.
In the case of `CC(C)c1ccc(O)cc1Nc1ccnc2ccc(C(F)(F)F)cc12` [GW482059], the “%Inh” value in the assay with MAST1 is reported as 0%; in the assay on MEK1, 0%; in the assay with MEK2 it was 0%; in the assay with MEK3 it was 0%; in the assay with MEK4, 22%; with MEK5, 1%. Further, the “%Inh” value in the assay with MEK6 came to 0%; with MELK, 5%; in the assay on MERTK it was 13%; with MET it was 0%.
